Measured values from PubChem BioAssay (NCI).
This is part of a sample that, as a whole, favours compounds with a hit. Of some 83,000 tested, about 20% had one in any assay.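 Method: cells in 96-well plates; compound added at one concentration; 48 h incubation; percent growth measured; values under 10 scored active.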 Values without a mark were called inactive. Activity calls are given as the source filed them.

The compounds below were run on HL-60(TB) leukemia (assay: NCI-60 one-dose screen, 48 h (100 = growth as untreated, 0 = no growth, -100 = all killed)). Conditions: 10 µM unless noted.

Structure (SMILES) | growth
Clc1nnc2c3ccccc3ccn12 | 92.6%
O=c1c2c(c(=O)n1O)c1c3ccc[nH]c3nc1c1nc3[nH]cccc3c12 | 81%
COc1ccc(N=Nc2ccc(O)c(=O)cc2)cc1 | -33.2% (active)
C/C(CCC(=O)O)=N/Nc1ccc([N+](=O)[O-])cc1 | 31.9%
Nc1ncnc2c1CN(Cc1ccccc1)CC2 | 105%
c1ccc(-c2oc(-c3ccccc3)c3ccccc23)cc1 | 109%
O=C(COc1ccc(/C=C2\Cc3ccc(Cl)cc3C2=O)cc1)Nc1nc2ccccc2s1 | 117%
O=C(O)CSCSCC(=O)O | 98.5%
O=C(NCc1ccc(Cn2c(=O)sn(-c3ccccc3)c2=O)cc1)OCc1ccc2cccc(O)c2n1 | -56.8% (active)
Cc1cc2[nH]c(=O)c3c4ncccc4cn3c2cc1C | 37.2%
COc1ccc(CCNc2nc3c(c(=O)n(Cc4ccc(Br)cc4)c(=O)n3C)n2C)cc1OC | 28.6%
CCC(C)N(CCNc1cc(OC)cc2cccnc12)CCC(C)C (stereo unspecified) | 81%
Cc1ccc2nc(NC(=O)CSc3nc(Cl)c(C#N)c(-c4ccccc4)n3)sc2c1 | 94.9%
Nc1c(C(=O)c2ccccc2)sc2nc(-c3cccs3)cc(-c3cccs3)c12 | 22%
Cn1cnc(-c2cc3nccc(Oc4ccc(NC(=S)NC(=O)Cc5ccccc5)cc4F)c3s2)c1 | 80%
COc1cc2c(c(OC)c1OC)CCc1cnoc1-2 | 114%
COC1=CC(c2ccc[nH]2)=N/C1=C\c1[nH]c(C)c(C(=O)CCCCC(=O)Nc2ccccc2)c1C | 74.9%
C/C(=C(\c1ccc(OCCN2CCCCCC2)cc1)c1ccc(OC(=O)c2ccccc2)cc1)c1ccc(Cl)cc1 | 13.8%
O=C(Nc1ccc2c(c1)OCCO2)C(=O)c1c[nH]c2ccccc12 | 13.7%
CCN(CC)c1ccc2nc3ccc(N=Nc4ccc(N(C)C)cc4)cc3[n+](-c3ccccc3)c2c1 | -32.2% (active)
CC1CCN(C(=O)CSc2nc3sc4c(c3c(=O)[nH]2)CCCC4)CC1 | 102%
CCCn1cnc2c(c1=N)C(c1ccc(Cl)cc1)c1sc3c(F)cccc3c1O2 (stereo unspecified) | 62.5%
Cc1cc(N2CCCCC2)nc(NC2CCCC(Nc3ccnc4cc(Cl)ccc34)C2)n1 (stereo unspecified) | -63.6% (active)
CCOc1cc2ncc(C#N)c(Nc3ccc(OCc4ccccn4)c(Cl)c3)c2cc1NC(=O)/C=C/CN(C)C | 2.7% (active)
O=C(/C=C\c1ccc(OCCCCCC[P+](c2ccccc2)(c2ccccc2)c2ccccc2)cc1)c1ccc2c(c1)OCCO2 | -13.2% (active)
CCN(CC)c1ccc(CNc2cc(C)nc3ccc(OC)cc23)cc1 | -56.3% (active)
